In the library only some 5.8% were active in any assay of this set; here they are far more common.
ALOX12 inh – Primary qHTS assay for inhibitors of human arachidonate 12S-lipoxygenase (ALOX12): Round 2 | purified 12hLO, xylenol orange hydroperoxide absorbance | Potency, µM (series often up to 108 µM), for the others: at the highest dose activity change, negative = inhibition, hits mostly inhibitors | 580,000 compounds, 1.1% hits | AID 1671190, 2021; also: % is scaled to controls: 0 for no effect and ±100 for the full control effect
Target sequence (P18054 whole entry, looked up): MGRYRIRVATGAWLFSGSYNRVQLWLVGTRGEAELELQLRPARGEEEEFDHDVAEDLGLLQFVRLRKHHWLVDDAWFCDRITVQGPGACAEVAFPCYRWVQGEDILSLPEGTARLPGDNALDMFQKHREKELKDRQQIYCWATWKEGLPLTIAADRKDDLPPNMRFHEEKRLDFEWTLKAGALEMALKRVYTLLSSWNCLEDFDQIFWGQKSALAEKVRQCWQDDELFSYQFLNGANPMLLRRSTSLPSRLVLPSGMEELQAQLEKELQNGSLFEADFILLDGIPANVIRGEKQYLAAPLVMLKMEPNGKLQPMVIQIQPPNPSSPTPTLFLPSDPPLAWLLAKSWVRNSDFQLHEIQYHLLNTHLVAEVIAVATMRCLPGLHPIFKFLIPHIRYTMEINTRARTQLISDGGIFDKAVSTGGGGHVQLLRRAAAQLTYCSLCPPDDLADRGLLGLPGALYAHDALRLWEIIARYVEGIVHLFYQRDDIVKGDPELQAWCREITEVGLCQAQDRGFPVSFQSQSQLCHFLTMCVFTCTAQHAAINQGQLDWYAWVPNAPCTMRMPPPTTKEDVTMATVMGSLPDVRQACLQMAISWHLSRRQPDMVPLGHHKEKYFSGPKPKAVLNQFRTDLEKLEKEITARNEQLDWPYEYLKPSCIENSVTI
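Purified human 12hLO at 150 nM in 25 mM Hepes, 0.01% Triton X-100, pH 7.0, preincubated 15 min at room temperature with compound. Reaction started with 40 uM arachidonic acid, 30 min at room temperature. Hydroperoxide measured by Fe-xylenol orange, 573/405 nm absorbance ratio.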
KB-3-1 cytotox – qHTS assay for MDR1-selective chemotherapeutics: Primary screen using the parental adenocarcinoma cell KB-3-1; KB-3-1 viability, CellTiter-Glo ATP luminescence, 72 h; Potency, µM (doses to about 46.1 µM), most hits filed as cytotoxic; 400,000 compounds, 1.4% hits; AID 1347075, 2019; also: % is scaled to controls: 0 for no effect and ±100 for the full control effect; nearly all actives have a fitted effect of over 60% in size
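Multi-concentration cytotoxicity screen in KB-3-1 cells grown in DMEM lacking phenol red with 10% FBS. After 72 h at 37 °C with compound, ATP-dependent luminescence was recorded.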
SW480 rerep – A quantitative high throughput screen for small molecules that induce DNA re-replication in SW480 colon adenocarcinoma cells | SW480 DNA re-replication, Hoechst DNA content imaging, 48 h | Potency, µM (doses to about 46.1 µM), inactives show top-dose re-replication activation, most hits filed as activators | 340,000 compounds, 1.8% hits | AID 624297, 2012; also: % of control where 0% means no effect; nearly all actives have a fitted effect of over 55% in size
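Treated cells incubate 48 hr (37 C, 5% CO2), are stained 40 min with Hoechst, and nuclear fluorescence is enumerated; a rise in nuclei with high DNA signal marks re-replication.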
MCF10A rereplic – A quantitative high throughput screen for small molecules that induce DNA re-replication in MCF 10a normal breast cells | MCF 10A DNA re-replication, Hoechst nuclear intensity, 48 h | Potency, µM (titrated, usually from 46.1 µM), without a hit: top-dose activity, positive = re-replication, actives largely listed as activators | 350,000 compounds, 2.9% hits | AID 624296, 2012; also: % of control where 0% means no effect; nearly all actives have a fitted effect of over 50% in size
KB-V1 MDR tox – qHTS assay for MDR1-selective chemotherapeutics: Primary screen using the drug-selected MDR subline cells KB-V1 | KB-V1 MDR cells viability, CellTiter-Glo, 72 h | Potency, µM (titrated, usually from 46.1 µM), actives largely listed as cytotoxic | 400,000 compounds, 3.4% hits | AID 1347076, 2019; also: % is scaled to controls: 0 for no effect and ±100 for the full control effect; nearly all actives have a fitted effect of over 60% in size
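Drug-selected KB-V1 cells, grown in DMEM lacking phenol red with 10% FBS, receive compound titrations; after three days at 37 degrees C, surviving cell ATP is quantified by CellTiter-Glo luminescence and responses normalized and curve-fitted.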
PINK1 expr mod – A Quantitative High throughput Screen to Identify Chemical Modulators of PINK1 Expression; AID 624263, 2012; Potency, µM (highest dose often 76.6 µM), for the others: top-dose activation (PINK1 increase), actives largely listed as activators; 410,000 compounds, 0.2% hits; PINK1 immunofluorescence, high-content cytometry, 24 h; active = well fitted activation curve with a large enough effect; inconclusive = small, poorly fitted or top-dose-only effect; cell line not stated here; also: % of control where 0% means no effect; nearly all actives have a fitted effect of over 65% in size
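Decision-based qHTS: stable cells, 24 h exposure to five compound concentrations, CCCP as control. Fixed cells stained for PINK1 plus nuclear, mitochondrial and cell markers, cytometer read.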
Numbers without * were called inactive; i = inactive; ? = inconclusive; . = not tested or not shown; ! = not active in a repeat; [ ] = remark or other dose. Unless noted, calls follow the shape of the dose curve; as a rule, active = well fitted curve in the direction sought with a large enough effect; inconclusive = small, poorly fitted or top-dose-only effect, or another doubt; inactive = no such curve, though single readings can be large; an effect the other way counts as inactive or inconclusive. Potency is read from the fitted curve at half-maximal effect.

SMILES	ALOX12 inh	KB-3-1 cytotox	SW480 rerep	MCF10A rereplic	KB-V1 MDR tox	PINK1 expr mod
CN(C)C(=O)Oc1ccc(OC(=O)N(C)C)cc1	322%	i	2%[9.22 µM]	?	i	-2%
CCNC(=O)NC(=O)COC(=O)c1cn(C)c2ccccc12	42%	.	.	.	.	.
CN1CCCCC12Cc1ccccc1CN(C(=O)Cc1ccccc1)C2 (configuration not stated)	10%[6.33 µM]	.	.	.	.	.
Cc1c(N=Cc2c(O)n(Cc3ccccc3)c(=O)[nH]c2=O)c(=O)n(-c2ccccc2)n1C	-1%	i	29µM*	-8%	i	1%
Cc1cc(C)cc(-n2c(/C=C/c3cccc(F)c3)nc3ccccc3c2=O)c1	6%	i	.	.	?	1%
O=C(c1ccc2c(c1)OCO2)N1[C@H]2CC[C@@H]1c1cnc(-c3ccccc3)nc1C2	-5%	.	.	.	.	.
O=C(Cc1cccs1)N1Cc2ccccc2-n2nncc2C1	40µM*	i	.	.	i	2%
COc1ccc(C(=O)C(C)(C)NO)cc1	5µM*	i	-2%	-7%	i	-3%
COc1cc(C(=O)NN=Cc2ccc(N(CCCl)CCCl)cc2)cc(OC)c1OC	8%	16µM*	18µM*	16µM*	i	9%
CC(=O)OC1CC2(O)C3CCC4CC(O)CCC4(C)C3CCC2(C)C1C1=CC(=O)OC1 (configuration not stated)	14%	0.18µM*	1.6µM*	?	?	-1%
COc1cc(CC2C(=O)N(C)C(=O)N(C)C2=O)ccc1OCc1ccccc1	-8%	i	?	5.2µM*	?	-2%[38.3 µM]
Cc1[nH]nc2c1C(c1ccc(-c3cccc(Cl)c3)o1)SCC(=O)N2 (configuration not stated)	-41%	.	.	.	.	.
CCOC(=O)[C@]12Cc3ccccc3[C@H]1N(CCC(=O)OC)C(=O)c1cc(OC)ccc12	?	?	.	.	9.2µM*	-1%
CC12CCC(O)CC1CC[C@@H]1[C@@H]2CCC2(C)[C@H](C3=CC(=O)OC3)CCC12O (some centres not stated)	-31%	.	.	.	.	.
O=c1c2ccccc2nc(/C=C/c2ccc(O)cc2)n1-c1ccccc1O	?	21µM*	17%	21µM*	i	0%
Cc1ccccc1-n1c(/C=C/c2ccc(O)cc2)nc2ccccc2c1=O	?	.	.	.	.	0%
CCc1ccccc1N1C(=O)/C(=C/c2ccc(N3CCN(C)CC3)o2)C(=O)NC1=S	?	i	-3%	-3%	i	2%
COc1ccc(F)cc1CN1CCN(C(=O)CCC(=O)Nc2nnc(CC(C)C)s2)CC1	0%	i	?	18µM*	i	-1%
COC(=O)C1=C(c2cccc(OCc3ccccc3)c2)C[C@@H]2CC[C@H]1N2C(=O)NCc1ccc2[nH]ccc2c1	6%	?	-2%	5.2µM*	i	1%
C1CC(N(CC2CC2)C2CNC2)CCO1	34%	.	.	.	.	.
C[C@H]1O[C@@H](O[C@H]2[C@@H](O)C[C@H](O[C@H]3[C@@H](O)C[C@H](O[C@H]4CC[C@@]5(C)[C@H](CC[C@@H]6[C@@H]5CC[C@]5(C)[C@@H](C7=CC(=O)OC7)CC[C@]65O)C4)O[C@@H]3C)O[C@@H]2C)C[C@H](O)[C@@H]1O	.	?	0.21µM*	0.065µM*	0.18µM*	-1%
CCC(=O)O[C@H]1CC[C@H]2[C@@H]3CCC4=CC(=O)CC[C@]4(C)[C@H]3CC[C@]12C	-10%	i	-81%	?	?	2%
Cn1cc(C=C2C(=O)NC(=O)NC2=O)c2ccccc21	0%	i	0%	-14%	i	-1%
Cc1nc(-c2ccc(N(C)C)cc2)cc([C@H]2CN3CC[C@H]2C[C@@H]3CNC(=O)C(C)(C)C)n1	83%[176 µM]	.	.	.	.	.
N#C/C(=C(/O)c1ccc(S(=O)(=O)N(CCCl)CCCl)cc1)c1nc2ccccc2[nH]1	24%	i	?	10µM*	i	2%
SMILES	ALOX12 inh	KB-3-1 cytotox	SW480 rerep	MCF10A rereplic	KB-V1 MDR tox	PINK1 expr mod
Cc1cc(Cl)ccc1OCCCC(=O)NCc1cccs1	-1%	i	?	?	26µM*	?
CC(C)Sc1nnc([C@@H](N)Cc2c[nH]c3ccccc23)o1	-10%	i	-4%	14%	18µM*	44%[38.3 µM]
CCOC(=O)c1ccccc1C(=O)OCC	3%	i	-54%	12%	i	0%
CCOC(=O)[C@]12Cc3c(cc(OC)c(OC)c3OC)[C@H]1N(CCC(=O)OC)C(=O)c1ccccc12	96%	8.2µM*	.	.	?	-1%
ClC1=C(Cl)C(Cl)=C(Cl)C1=C/C=C/c1ccccc1	?	4.6µM*	?	3.7µM*	4.1µM*	21%
Cc1ncc2c(n1)C[C@@H]1CC[C@H]2N1C(=O)c1ccccc1F	10%	.	.	.	.	.
CCCNC(=O)N1CC2CN(C(C)C)CC(C1)O2	27%	.	.	.	.	.
O=C1CC(CO)CN1 (configuration not stated)	-7%	.	.	.	.	.
CN(C(=O)CNC(=O)OCc1ccccc1)c1ccc(Br)cc1C(=O)c1ccccc1Cl	-19%	2.3µM*	12µM*	8.2µM*	3.7µM*	-1%
CC(C)COP(=O)(OCC(C)C)C(Nc1ccccc1)c1ccccc1 (configuration not stated)	?	i	-75%	?	?	?
CC(C)(C)c1ccc(OCC(=O)N2CCN(Cc3nc(N)c4ccccc4n3)CC2)cc1	-1%	.	.	.	.	.
Cn1nc(-c2ccc3ccccc3c2)cc1[C@H]1CN2CC[C@H]1C[C@@H]2CNS(=O)(=O)c1ccccc1	42%	.	.	.	.	.
CC(=O)C1C(N2CC2)CC2C3CCC4=CC(=O)CCC4(C)C3CCC21C (configuration not stated)	-1%	?	?	16µM*	?	8%
O=C1NC2(CCN(Cc3cccnc3)C2)COc2ccccc21 (configuration not stated)	84%[176 µM]	.	.	.	.	.
O=C1CN(O)C(c2ccccc2Cl)=c2cc(Br)ccc2=N1	-2%	i	-1%	23µM*	i	1%
